Activity calls are given as the source filed them. Rule for the calls: active = hit-call score of the fitted dose curve at least 0.9, where 1 is the maximum; inactive = score below 0.9.
Key:
[1] = APR_HepG2_CellCycleArrest_24hr: Apredica 24-hour HepG2 Assay for Cell Cycle Arrest (AID 2282905); settings: imaging, actives raise or lower the signal;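 note: cell cycle arrest scored as ratio of 2N to 4N nuclear DNA content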
Procedure, shortened: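 Readout: Hoechst 33342 nuclear DNA content by high-content fluorescent imaging, six images/well, 20x. Human HepG2 liver cells, 24 hr compound exposure, 0.39–200 uM, final DMSO 0.5% v/v. Gain or loss fitted relative to DMSO baseline.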

[2] = APR_HepG2_NuclearSize_24hr: Apredica 24-hour HepG2 Assay for Nuclear Size (AID 2282907); settings: high-content imaging, actives raise or lower the signal
Procedure, shortened: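 Read-out: nuclear diameter from Hoechst 33342 (2 ug/mL) imaging of fixed HepG2 cells, 20x, six fields/well. Compounds ran at 0.39–200 uM for 24 hr, 0.5% DMSO final. Gain or loss was fitted bidirectionally relative to the DMSO baseline.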

[3] = APR_HepG2_CellLoss_24hr: Apredica 24-hour HepG2 Assay for Cell Loss (AID 2282908); settings: high-content imaging;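 for AC50: fit in both directions so a hit may be cell loss or gain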
Procedure, shortened: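 Read-out: Hoechst 33342-stained nuclei counted by automated fluorescence imaging after formaldehyde fixation and Triton permeabilization. Ten concentrations, 0.39 to 200 uM, duplicate wells, 0.5% DMSO final. Gain or loss of signal fitted relative to DMSO baseline.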

[4] = APR_HepG2_MicrotubuleCSK_24hr: Apredica 24-hour HepG2 Assay for Microtubule CSK Stabilty (AID 2282909); settings: HepG2 microtubule cytoskeleton imaging, actives raise or lower the signal
Procedure, shortened: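 Read-out: alpha-tubulin immunofluorescence intensity by automated high-content imaging of fixed HepG2 cells after 24 h compound treatment. Ten concentrations, 0.39 to 200 uM, in duplicate; DMSO 0.5% v/v. Taxol positive control; DMSO-normalized bidirectional curve fitting.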

[5] = APR_HepG2_MitoticArrest_24hr: Apredica 24-hour HepG2 Assay for Mitotic Arrest (AID 2282910); settings: high-content imaging, actives raise or lower the signal
Procedure, shortened: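 High-content imaging of fixed HepG2 cells labeled with Hoechst 33342 and anti-phospho-histone H3, after 24 h treatment. Ten concentrations 0.39 to 200 uM in duplicate, final DMSO 0.5%; changes fitted both directions relative to DMSO.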

[6] = APR_HepG2_MitoMembPot_24hr: Apredica 24-hour HepG2 Assay for Mitochondrial Membrane Potential (AID 2282911); settings: imaging, actives raise or lower the signal
Procedure, shortened: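 Mitochondrial dye uptake (MitoTracker Red CMXRos, 250 nM, 30 min pre-fixation) in HepG2 after 24 hr compound exposure, 0.39–200 uM; ArrayScan images at 20x, activity fitted in both directions relative to DMSO.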

[7] = APR_HepG2_MitoMass_24hr: Apredica 24-hour HepG2 Assay for Mitochondrial Mass (AID 2282912); settings: high-content imaging, actives raise or lower the signal
Procedure, shortened: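 HepG2, 24 hr dosing, 10 concentrations 0.39–200 uM in duplicate, DMSO 0.5% final. MitoTracker Red CMXRos 250 nM, 30 min pre-fix; 3.7% formaldehyde fix. Imaging-based fluorescence intensity; gain/loss fit vs DMSO baseline.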

[8] = APR_HepG2_p53Act_24hr: Apredica 24-hour HepG2 Assay for p53 Activation (AID 2282913); settings: high-content imaging, actives raise or lower the signal;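 note: p53 protein immunofluorescence averaged per cell in HepG2 with Hoechst nuclei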
Procedure, shortened: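 Following 24 hr dosing of HepG2 at 0.39–200 uM, the cells undergo formaldehyde fixation, Triton permeabilization and multiplexed antibody labeling that includes p53 (Cy5). Signal from the imaging is referenced to DMSO solvent controls.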

[9] = APR_HepG2_CellCycleArrest_72hr: Apredica 72-hour HepG2 Assay for Cell Cycle Arrest (AID 2282914); settings: high-content imaging, actives raise or lower the signal
Procedure, shortened: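 Using multiplexed high-content imaging, HepG2 nuclei stained with Hoechst 33342 (2 ug/mL) were analysed for DNA content after fixation and permeabilization. Treatment lasted 72 hr across 0.39–200 uM in duplicate with final DMSO 0.5% v/v; DMSO served as negative control.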

[10] = APR_HepG2_CellLoss_72hr: Apredica 72-hour HepG2 Assay for Cell Loss (AID 2282915); settings: high-content imaging
Procedure, shortened: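 Cell number comes from Hoechst 33342-labelled nuclei, imaged at 20x after 3.7% formaldehyde fixation. Dosing was 0.39–200 uM, ten concentrations in duplicate, 0.5% DMSO final, for 72 h. Bidirectional fit relative to DMSO baseline.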

[11] = APR_HepG2_P-H2AX_72hr: Apredica 72-hour HepG2 Assay for H2AX Phosphorylation (AID 2282916); settings: imaging, actives raise or lower the signal;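 note: phospho-histone H2A.x immunostain intensity per cell marking DNA damage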
Procedure, shortened: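 Readout: phospho-H2A.x immunofluorescence (FITC secondary) plus Hoechst nuclear stain, high-content imaging at 20x, six fields/well. HepG2, 72 hr compound exposure, 0.39–200 uM, final DMSO 0.5% v/v. Gain or loss fitted relative to DMSO baseline.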

[12] = APR_HepG2_MitoMembPot_72hr: Apredica 72-hour HepG2 Assay for Mitochondrial Membrane Potential (AID 2282917); settings: imaging, actives raise or lower the signal
Procedure, shortened: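 Membrane potential read by MitoTracker Red CMXRos (250 nM, 30 min, pre-fixation) fluorescence imaging of HepG2 after 72 hr exposure. Ten concentrations, 0.39–200 uM, duplicate wells, 0.5% DMSO; fitted in both directions against DMSO baseline.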

[13] = APR_HepG2_MitoticArrest_72hr: Apredica 72-hour HepG2 Assay for Mitotic Arrest (AID 2282918); settings: high-content imaging, actives raise or lower the signal
Procedure, shortened: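 Using high-content imaging of fixed HepG2 cells, phospho-histone H3 signal was measured following a 72 hr incubation with ten-point compound dilutions up to 200 uM. DMSO served as the negative control and baseline for bidirectional curve fitting.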

[14] = APR_HepG2_P-H2AX_24hr: Apredica 24-hour HepG2 Assay for H2AX Phosphorylation (AID 2282920); settings: high-content imaging, actives raise or lower the signal
Procedure, shortened: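 Human HepG2 liver cells, treated 24 hr with test chemicals (0.39–200 uM, final DMSO 0.5% v/v), are fixed and co-stained for phospho-H2A.x and c-Jun with Hoechst. Imaged intensity is fitted in both directions against DMSO controls.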

[15] = APR_HepG2_StressKinase_72hr: Apredica 72-hour HepG2 Assay for Stress Kinase (AID 2282921); settings: HepG2 stress kinase (phospho-c-Jun) imaging, actives raise or lower the signal
Procedure, shortened: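 Phospho-c-Jun immunofluorescence measured by high-content imaging at 20x, six fields per well; bidirectional curve fitting against DMSO as baseline. Dosing: 0.39–200 uM, 72 h, 0.5% DMSO final.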

[16] = APR_HepG2_StressKinase_24hr: Apredica 24-hour HepG2 Assay for Stress Kinase (AID 2282922); settings: HepG2 stress kinase (phospho-c-Jun) imaging, actives raise or lower the signal
Procedure, shortened: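 High-content imaging of phospho-c-Jun immunofluorescence in fixed, permeabilized HepG2 cells after 24 h dosing. Ten concentrations, 0.39 to 200 uM, run in duplicate at 0.5% v/v DMSO; gain or loss of signal versus DMSO.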

[17] = APR_HepG2_MitoMass_72hr: Apredica 72-hour HepG2 Assay for Mitochondrial Mass (AID 2282924); settings: high-content imaging, actives raise or lower the signal;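 note: MitoTracker Red CMXRos stain intensity per cell imaged as mitochondrial mass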
Procedure, shortened: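 Readout is imaged MitoTracker Red (250 nM, 30 min, pre-fixation) signal, fitted bidirectionally against DMSO baseline. Human HepG2 liver cells received compound 0.39–200 uM in duplicate for 72 hr, final DMSO 0.5%.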

[18] = APR_HepG2_NuclearSize_72hr: Apredica 72-hour HepG2 Assay for Nuclear Size (AID 2282925); settings: high-content imaging, actives raise or lower the signal
Procedure, shortened: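 Nuclear size was read by high-content imaging of Hoechst 33342 stain after formaldehyde fixation. Compounds ran 72 h on HepG2 at 0.39 to 200 uM, with final DMSO 0.5% v/v. Curves fitted both directions relative to DMSO control.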

[19] = APR_HepG2_p53Act_72hr: Apredica 72-hour HepG2 Assay for p53 Activation (AID 2282923); settings: high-content imaging, actives raise or lower the signal;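 note: average cellular p53 protein immunofluorescence intensity in HepG2 cells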
Procedure, shortened: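 Readout: p53 immunofluorescence quantified by automated high-content imaging at 20x, six fields per well, nuclei located via Hoechst. Dosing ran 72 hr over ten concentrations from 0.39 to 200 uM; bidirectional curve fitting against DMSO baseline.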

Measured: AC50

CO[C@H]1/C=C/O[C@@]2(C)Oc3c(C)c(O)c4c(O)c(c(/C=N/N5CCN(C)CC5)c(O)c4c3C2=O)NC(=O)/C(C)=C\C=C\[C@H](C)[C@H](O)[C@@H](C)[C@@H](O)[C@@H](C)[C@H](OC(C)=O)[C@@H]1C
inactive: [1] | [2] | [3] | [4] | [5] | [6] | [7] | [8] | [9] | [11] | [12] | [14] | [15] | [16] | [17] | [18]
active: [10] 45.2 µM | [13] 46.2 µM

COc1ccc2cc(S(=O)(=O)N[C@H](CC(=O)N[C@H](Cc3ccc(CN4[C@H](C)CCC[C@@H]4C)cc3)C(=O)N(C)C(C)C)c3ccc4c(c3)OCO4)ccc2c1
active: [2] 28.7 µM | [3] 39.6 µM | [4] 7.6 µM | [5] 16 µM | [7] 12.7 µM | [8] 20.4 µM | [10] 25.3 µM | [11] 13.7 µM | [13] 11.1 µM | [15] 13.6 µM | [19] 10.7 µM | [17] 45 µM
inactive: [1] | [6] | [9] | [12] | [18]

O=C(O)Cc1cc(I)c(Oc2ccc(O)c(I)c2)c(I)c1
inactive: [1] | [2] | [3] | [4] | [5] | [6] | [7] | [8] | [9] | [10] | [11] | [12] | [13] | [14] | [15] | [17] | [18]

NC(=O)c1nc(-c2cccc(-c3cc(F)ccc3OCC(F)(F)C(F)(F)F)c2)n[nH]1
inactive: [1] | [2] | [4] | [6] | [8] | [12] | [13] | [17]
active: [3] 127 µM | [5] 101 µM | [7] 160 µM | [9] 104 µM | [10] 91.9 µM | [11] 111 µM | [15] 93.4 µM | [18] 100 µM

C[C@]12CC[C@@H]3c4ccc(O)cc4CC[C@H]3[C@@H]1CCC2=O
inactive: [1] | [2] | [3] | [4] | [5] | [6] | [7] | [9] | [10] | [11] | [12] | [13] | [14] | [15] | [17] | [18]

CCCCCCCCOC(=O)c1cc(O)c(O)c(O)c1
inactive: [2] | [7] | [15] | [17] | [18]
active: [1] 14.8 µM | [3] 90 µM | [4] 171 µM | [5] 50.8 µM | [6] 13.5 µM | [8] 43.3 µM | [9] 8.95 µM | [10] 63.2 µM | [11] 5.88 µM | [12] 23.8 µM | [13] 68.3 µM | [16] 52.1 µM | [19] 4.98 µM

CC[C@H](NC(=O)c1cc(F)ccc1NS(=O)(=O)c1cccc2cccnc12)c1ccccc1
inactive: [1] | [2] | [3] | [4] | [5] | [7] | [8] | [9] | [11] | [12] | [14] | [15] | [17] | [18]
active: [6] 105 µM | [10] 78.4 µM | [13] 92.5 µM
